Test systems include SR leukemia; RPMI-8226 leukemia; OVCAR-8 ovarian; OVCAR-5 ovarian; OVCAR-4 ovarian; SK-OV-3 ovarian; IGROV1 ovarian; OVCAR-3 ovarian; HS 578T breast; NCI/ADR-RES ovarian; T-47D breast; BT-549 breast; MDA-MB-435 melanoma; SW-620 colon; MCF7 breast; HCT-116 colon; HCC-2998 colon; KM12 colon; MDA-MB-468 breast.
Experiment in all cases: NCI-60 one-dose screen, 48 h (100 = growth as untreated, 0 = no growth, -100 = all killed)
Details in all cases: 10 µM unless noted

Here are results for eight compounds from PubChem BioAssay (NCI).

This is part of a sample that, as a whole, favours compounds with a hit. Of some 83,000 tested, about 20% had one in any assay.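 Treatment: one concentration, 48 hours, 96-well format. Scoring: percent growth, with anything below 10 considered active.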 Unmarked numbers belong to inactive results. Active and inactive are the calls of the source.

As to `CCCSc1nc(NCCc2c[nH]c3ccccc23)c(C#N)c(-c2ccc(OC)cc2)n1`, the growth in the assay with SR leukemia is 4.81% (active); in the assay on RPMI-8226 leukemia, 23.9%; in the assay with OVCAR-8 ovarian, 67.9%; in the assay on OVCAR-5 ovarian it was 82.1%; with OVCAR-4 ovarian it was 61.2%; with SK-OV-3 ovarian it was 90.6%. For the same compound, the growth in the assay with IGROV1 ovarian is 91.2%; in the assay with OVCAR-3 ovarian it was 82.3%; in the assay on HS 578T breast it was 42.9%; in the assay with NCI/ADR-RES ovarian, 47.9%; in the assay on T-47D breast it was 15.3%; in the assay on BT-549 breast, 83.2%. The growth was 62.5% with MDA-MB-435 melanoma; 42.5% in the assay with SW-620 colon; 7.41% (active) in the assay on MCF7 breast; 20.8% in the assay on HCT-116 colon; 48% with HCC-2998 colon; 37.1% with KM12 colon. Further, the growth with MDA-MB-468 breast is 26.4%.
As for `COc1ccc(/C=C2\C(=N)N=C(SCc3nc4ccccc4[nH]3)NC2=O)cc1`, the growth is 103% with SR leukemia; 95.8% in the assay on RPMI-8226 leukemia; 107% in the assay with OVCAR-8 ovarian; 119% in the assay with OVCAR-5 ovarian; 102% with OVCAR-4 ovarian; 116% in the assay with SK-OV-3 ovarian. Besides, the growth with IGROV1 ovarian is 114%; in the assay on OVCAR-3 ovarian, 110%; in the assay on HS 578T breast it was 99.5%; with NCI/ADR-RES ovarian it was 104%; in the assay on T-47D breast it was 87.9%; with BT-549 breast, 106%. In addition, the growth in the assay on MDA-MB-435 melanoma was 105%; in the assay with SW-620 colon, 98.8%; in the assay on MCF7 breast it was 99.1%; in the assay with HCT-116 colon, 105%; with HCC-2998 colon, 116%; in the assay with KM12 colon it was 105%. For the same compound, the growth in the assay with MDA-MB-468 breast is 119%.
Regarding `O=C(Nc1ccccc1)N1CCN(c2cc(-c3cn(-c4ccccc4)nc3-c3cccc(O)c3)ccn2)CC1`, the growth was 19.2% in the assay on SR leukemia; 32.5% in the assay on RPMI-8226 leukemia; 43.9% in the assay on OVCAR-8 ovarian; 106% with OVCAR-5 ovarian; 84.2% in the assay with OVCAR-4 ovarian; 98.1% with SK-OV-3 ovarian. Also, the growth in the assay on IGROV1 ovarian is 84%; with OVCAR-3 ovarian, 98.2%; in the assay on HS 578T breast it was 83.1%; with NCI/ADR-RES ovarian, 23.7%; with T-47D breast, 13.1%; with BT-549 breast it was 67.3%. The growth was 13.7% in the assay on MDA-MB-435 melanoma; 87.5% in the assay on SW-620 colon; 63.3% in the assay on MCF7 breast; 65.7% in the assay with HCT-116 colon; 81.8% in the assay with HCC-2998 colon; 39.5% in the assay with KM12 colon. Further, in the assay with MDA-MB-468 breast, the growth is 58.7%.
Consider `CCCCc1c(Nn2cnnn2)no[n+]1[O-]`, for which the growth in the assay with SR leukemia is 36.9%; in the assay with RPMI-8226 leukemia, 45.8%; with OVCAR-8 ovarian, 42.1%; in the assay on OVCAR-5 ovarian, 83.2%; in the assay on OVCAR-4 ovarian, 55%; in the assay with SK-OV-3 ovarian it was 88.8%. The growth was 35.8% in the assay on IGROV1 ovarian; 51.4% in the assay with OVCAR-3 ovarian; 58.6% in the assay with HS 578T breast; 58.2% in the assay on NCI/ADR-RES ovarian; 51.5% with T-47D breast; 49.4% in the assay on BT-549 breast. The growth with MDA-MB-435 melanoma is 46.5%; in the assay on SW-620 colon, 57.6%; in the assay on MCF7 breast, 24.5%; in the assay with HCT-116 colon, 38.2%; in the assay with HCC-2998 colon, 78.8%; with KM12 colon it was 61.7%. In addition, the growth with MDA-MB-468 breast was 49.3%.
As for `COc1ccc2[nH]c(O)c(N=NC(=O)COc3ccc(NC(=O)Nc4ccccc4)cc3)c2c1`, the growth was 52.8% in the assay with SR leukemia; 80% in the assay with RPMI-8226 leukemia; 9.54% (active) in the assay with OVCAR-8 ovarian; 72.3% in the assay with OVCAR-5 ovarian; 19.7% in the assay on OVCAR-4 ovarian; 42.3% with SK-OV-3 ovarian. Moreover, the growth in the assay with IGROV1 ovarian is 60.7%; in the assay on OVCAR-3 ovarian, 65.5%; in the assay with HS 578T breast, 14%; in the assay with NCI/ADR-RES ovarian, 110%; in the assay with T-47D breast it was 27.1%; with BT-549 breast, -36.4% (active). Further, the growth was 56.9% in the assay with MDA-MB-435 melanoma; 38.4% in the assay on SW-620 colon; 23.7% in the assay with MCF7 breast; 29.3% in the assay on HCT-116 colon; 34.9% in the assay on HCC-2998 colon; -46.2% (active) in the assay on KM12 colon. Moreover, in the assay with MDA-MB-468 breast, the growth was 13%.
Consider `O=c1onc(-c2cc3ccccc3nc2Cl)n1-c1cccc2ccccc12`, for which the growth with SR leukemia is 16.8%; with RPMI-8226 leukemia it was 40.6%; with OVCAR-8 ovarian it was 51.4%; in the assay with OVCAR-5 ovarian, 94.8%; in the assay on OVCAR-4 ovarian, 38.6%; with SK-OV-3 ovarian, 34.4%. Also, the growth in the assay with IGROV1 ovarian is 61.8%; with OVCAR-3 ovarian it was 64%; in the assay with HS 578T breast it was 30%; with NCI/ADR-RES ovarian it was 15.2%; in the assay on T-47D breast, 3.09% (active); in the assay on BT-549 breast it was 28.5%. Further, the growth with MDA-MB-435 melanoma is -11.8% (active); in the assay with SW-620 colon it was 29.7%; in the assay on MCF7 breast, 21.4%; in the assay on HCT-116 colon, 40.2%; with HCC-2998 colon, 71.1%; in the assay with KM12 colon, 44.2%. Also, in the assay with MDA-MB-468 breast, the growth is -25.2% (active).
For the compound `CC(=O)/C=C/c1cccc2c1C(=O)NC(C)(c1cc3cc(Br)ccc3oc1=O)N2` (configuration not stated), the growth was -0.625% (active) in the assay on SR leukemia; 2.71% (active) in the assay with RPMI-8226 leukemia; 24.9% in the assay on OVCAR-8 ovarian; 30.8% in the assay with OVCAR-5 ovarian; 27.2% with OVCAR-4 ovarian; 52.6% in the assay with SK-OV-3 ovarian. Further, the growth with IGROV1 ovarian is 25.3%; in the assay with OVCAR-3 ovarian, 28.1%; with HS 578T breast, 46.6%; in the assay on NCI/ADR-RES ovarian, 32.9%; in the assay with T-47D breast, 32%; in the assay on BT-549 breast, -8.15% (active). The growth in the assay with MDA-MB-435 melanoma is 42.3%; with SW-620 colon, 32.3%; in the assay with MCF7 breast, 13.4%; with HCT-116 colon, 15.1%; in the assay with HCC-2998 colon, 23.3%; in the assay on KM12 colon, 25.3%. The growth in the assay on MDA-MB-468 breast is -6.53% (active).
On to `Cn1cc(-c2cc3nc(-c4c[nH]c5ccc(Br)cc45)cc(N)n3n2)c2ccccc21`, for which the growth in the assay on SR leukemia is 2.66% (active); in the assay with RPMI-8226 leukemia, -10.1% (active); in the assay on OVCAR-8 ovarian, -85.1% (active); with OVCAR-5 ovarian it was -86.1% (active); with OVCAR-4 ovarian it was -57% (active); in the assay on SK-OV-3 ovarian, -66.5% (active). Moreover, the growth was -57.2% (active) with IGROV1 ovarian; -40% (active) in the assay with OVCAR-3 ovarian; -22.5% (active) in the assay on HS 578T breast; -32.8% (active) with NCI/ADR-RES ovarian; -60.8% (active) in the assay with T-47D breast; -63.6% (active) in the assay with BT-549 breast. In addition, the growth with MDA-MB-435 melanoma is -88.6% (active); in the assay on SW-620 colon, -63.5% (active); with MCF7 breast it was -87.2% (active); in the assay on HCT-116 colon, -90.6% (active); with HCC-2998 colon, -82.4% (active); in the assay on KM12 colon it was -83% (active). The growth in the assay on MDA-MB-468 breast was -70.3% (active).
